Source: PubChem BioAssay (Tox21)
Results filed as inconclusive are left out. Entries that show only a call come without a potency. A number with no mark means an inactive call. Calls of active or inactive are those of the source. Calls come from the whole dose curve.

test: p53 small molecule agonists, cell-based qHTS assay with rat liver microsomes: qHTS cell viability counter screen (AID 1963580); conditions: p53RE-bla HCT-116 + rat microsomes, ATP viability, 16 h; series mostly up to 66 µM; note: nearly all actives have a fitted effect of over 45% in size
Source text: National Center for Advancing Translational Sciences [NCATS]
Division of Preclinical Innovation [DPI]
U.S. Environmental Protection Agency [EPA]
National Institutes of Environmental Health Sciences [NIEHS]
National Toxicology Program [NTP]
U.S. Food and Drug Administration [FDA]
p53, a tumor suppressor protein, is activated following cellular insult, including DNA damage and other cellular stresses. The activation of p53 regulates cell fate by inducing DNA repair, cell cycle arrest, apoptosis, or cellular senescence. The activation of p53, therefore, is a good indicator of DNA damage and other cellular stresses. The CellSensor p53RE-bla HCT-116 cell line contains a stably integrated beta-lactamase reporter gene under control of the p53 response elements. The activation of the reporter gene under culture conditions can be detected by fluorescence intensity. This cell line was used to screen the Tox21 10K compound library in the condition of presence of rat liver microsomes and to identify agonists that activate the p53 signaling pathway after in vitro metabolic activation (Ooka et al., Archive of Toxicology 96:1975-1987, 2022). The cytotoxicity of the Tox21 compound library against the p53 RE-bla HCT-116 cell line was tested in parallel by measuring the intra cellular ATP content in the same wells.
Tox21 Assay Protocol Summary:
The p53RE-bla cells were dispensed at 4,000cells/3ul/well in 1536-well black-clear bottom plates. After the assay plates were incubated at 37 C, 5% CO2 incubator for 5 hours, 23 nL of compounds dissolved in DMSO, positive controls or DMSO only was transferred to the assay plate. Following compound addition, 3 uL of rat liver microsomes (Molecular Toxicology, Boone, NC) at final concentration of 0.5 mg/mL and 1uL of B-Nicotinamide adenine dinucleotide 2'-phosphate (NADPH) at final concentration of 0.5 mg/mL were transferred to the assay plate. The plates were incubated at 37 C for 16 hours. 1 uL of LiveBLAzer detection mixture was added to each well and the plates were incubated at room temperature in the dark for 2 h. Fluorescence intensity at 460 and 530 nm emission and 405 nm excitation were measured by an Envision plate reader. For cell viability readout that measures cytotoxicity, 4 ul/well of CellTiter-Glo reagent was added into the assay plates using a Flying Reagent Dispenser. After 30 min incubation at room temperature, the luminescence intensity in the plates was measured using a ViewLux plate reader.

Which Potency does the source give for `CC(C)OC(=O)C(C)(C)Oc1ccc(C(=O)c2ccc(Cl)cc2)cc1` here?
Its Potency is “inactive”.

With `Cn1cnc2c(F)c(Nc3ccc(Br)cc3Cl)c(C(=O)NOCCO)cc21` as the compound, how does the Potency read?
Its Potency is “inactive”.

Which Potency does the source give for `CC(Cl)COP(=O)(OCC(C)Cl)OCC(C)Cl` (stereo not given) here?
The Potency was “inactive”.

For `COC(=O)c1ccccc1C(=O)O`, which Potency is on record?
The Potency was “inactive”.

For `CCC(C)(O)CCC=C(C)C` (stereo not given), which Potency is on record?
Its Potency is “inactive”.

Which Potency does the source give for `C=C(C)[C@H]1CC=C(C)CC1` here?
The Potency was “inactive”.

For `CCCCCCCCCCCC(=O)OC[C@@H](O)[C@H]1OC[C@H](OCCO)[C@H]1OCCO`, which Potency is on record?
The Potency was “inactive”.

With `CCCCCCOC(=O)CC` as the compound, how does the Potency read?
The Potency was “inactive”.

Which Potency does the source give for `CC(=O)OCCc1ccccc1` here?
Its Potency is “inactive”.

For `CCCCCCS`, which Potency is on record?
The Potency was “inactive”.

With `CCCCCCc1ccc(-c2ccc(C#N)cc2)cc1` as the compound, how does the Potency read?
Its Potency is “inactive”.

With `C[C@@H](O)[C@H]1C(=O)N2C(C(=O)O)=C([C@H]3CCCO3)S[C@H]12` as the compound, how does the Potency read?
Its Potency is “inactive”.

With `NC(=O)N[C@@H](CCC(=O)O)C(=O)O` as the compound, how does the Potency read?
The Potency was “inactive”.

With `C=CC(C)(O)CC/C=C(\C)CCC=C(C)C` (stereo not given) as the compound, how does the Potency read?
Its Potency is “inactive”.

With `CO[C@@H]1[C@@H](O[C@@H]2O[C@H](C)[C@@H](O[C@H]3C[C@@](C)(O)[C@@H](O)[C@H](C)O3)[C@H](N(C)C)[C@H]2O)[C@@H](CC=O)C[C@@H](C)[C@@H](O[C@@H]2CC[C@H](N(C)C)[C@@H](C)O2)/C=C/C=C/C[C@@H](C)OC(=O)C[C@H]1OC(C)=O` as the compound, how does the Potency read?
The Potency was “inactive”.

Which Potency does the source give for `CC[C@H](C)[C@@H](C(=O)O)n1sc2ccccc2c1=O` here?
The Potency was “inactive”.

For `CCCCCCCCS`, which Potency is on record?
Its Potency is “inactive”.

For `CC1=C(O)C(=O)OC1C` (stereo not given), which Potency is on record?
Its Potency is “inactive”.

For `CC(=O)Nc1ccc(C)cc1`, which Potency is on record?
The Potency was “inactive”.

With `Cc1cc(C)cc(OCC2CNC(=O)O2)c1` (stereo not given) as the compound, how does the Potency read?
Its Potency is “inactive”.

Which Potency does the source give for `CC(=O)O[C@@H]1CC2C3CCc4cc(OC(=O)c5ccccc5)ccc4C3CCC2(C)[C@H]1OC(C)=O` (stereo not given in full) here?
Its Potency is “inactive”.

With `c1ccc2cnncc2c1` as the compound, how does the Potency read?
The Potency was “inactive”.

For `CC(C#N)(CCC(=O)O)N=NC(C)(C#N)CCC(=O)O` (stereo not given), which Potency is on record?
The Potency was “inactive”.

Which Potency does the source give for `O=C(O)CC(=O)O` here?
The Potency was “inactive”.

For `CC(=O)S[C@H](C(=O)N[C@H]1Cc2ccccc2[C@H]2CCC[C@@H](C(=O)O)N2C1=O)C(C)C`, which Potency is on record?
Its Potency is “inactive”.

With `Cc1ccc(C=O)cc1` as the compound, how does the Potency read?
The Potency was “inactive”.

For `CC(C)(c1ccc(O)cc1)c1ccc(O)cc1`, which Potency is on record?
Its Potency is “inactive”.

With `O=S(=O)(O)CCCN1CCOCC1` as the compound, how does the Potency read?
Its Potency is “inactive”.

For `Nc1cc(S(=O)(=O)O)cc2cc(S(=O)(=O)O)cc(O)c12`, which Potency is on record?
Its Potency is “inactive”.

For `Cc1ncc(CSSCc2cnc(C)c(O)c2CO)c(CO)c1O`, which Potency is on record?
Its Potency is “inactive”.

Which Potency does the source give for `Nc1ccc(NCCO)c([N+](=O)[O-])c1` here?
Its Potency is “inactive”.

With `CN(C(=O)c1c(O)c2ccccc2n(C)c1=O)c1ccccc1` as the compound, how does the Potency read?
Its Potency is “inactive”.

With `Cc1cccnc1` as the compound, how does the Potency read?
Its Potency is “inactive”.

Which Potency does the source give for `Cc1cn([C@H]2C[C@H](F)[C@@H](CO)O2)c(=O)[nH]c1=O` here?
Its Potency is “inactive”.

With `COC(=O)c1ccc2cc(C(=O)OC)ccc2c1` as the compound, how does the activity change, negative = cytotoxicity read?
Its activity change, negative = cytotoxicity is -1.51% [at 13.5 µM].

Which Potency does the source give for `CC1CNCC(C)O1` (stereo not given) here?
Its Potency is “inactive”.

Which Potency does the source give for `O=C(O)c1ccccc1S` here?
Its Potency is “inactive”.

With `O=C(O)c1cccc(C[C@@H]2COc3ccc(OCc4nc5cc(F)ccc5s4)cc3[C@@H]2O)c1` as the compound, how does the Potency read?
The Potency was “inactive”.

Which Potency does the source give for `CNC(=O)NC` here?
The Potency was “inactive”.

With `CCCCCC/C=C/C(=O)OC` as the compound, how does the Potency read?
The Potency was “inactive”.
